Screening data (PubChem)
The list is not random: actives were taken first. Their share in the collection is about 1.5%.
GLD-1 TGE inh: GLD-1-TGE RNA interaction inhibition (C. elegans). hit rate 0.44% among 320,000. inhibition, % at 5.96 µM. purified GLD-1 + fluorescein TGE RNA, fluorescence polarization. AID 2280;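 active = percent inhibition above a per-plate cutoff, the plate mean of test compounds plus 3 SD, cut at about 30% in these data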;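 note: 0% = DMSO wells with GLD-1 and probe and 100% = wells lacking GLD-1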
MCL1 BIM primary: inhibitors of human MCL1 binding to BIM-BH3 peptide; Q07820; GST-MCL1 / FITC-Bim-BH3 fluorescence polarization; inhibition, % at 10.9 µM; hit rate 0.68% among 320,000;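 active = inhibition above the mean inhibition of all tested compounds plus 3 SD, set per campaign, cut at about 40% in these data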;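 note: 0% = DMSO wells and 100% = unlabeled Bim-BH3 peptide control; higher means more loss of mP so more displacement of Bim peptide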
Target sequence (Q07820 whole entry, looked up): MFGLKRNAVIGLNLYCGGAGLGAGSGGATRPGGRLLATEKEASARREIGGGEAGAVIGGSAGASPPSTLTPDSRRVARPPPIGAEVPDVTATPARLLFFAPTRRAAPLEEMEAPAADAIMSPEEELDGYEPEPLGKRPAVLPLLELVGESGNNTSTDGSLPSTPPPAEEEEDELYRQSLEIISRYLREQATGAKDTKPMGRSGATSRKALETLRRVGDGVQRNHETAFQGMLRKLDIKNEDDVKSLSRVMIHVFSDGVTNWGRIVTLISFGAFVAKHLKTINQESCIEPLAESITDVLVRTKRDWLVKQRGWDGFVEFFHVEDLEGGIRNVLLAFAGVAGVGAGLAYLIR
Bcl-xL primary: inhibitors of human Bcl-xL | Q07817 | GST-Bcl-xL / FITC-Bim BH3 peptide fluorescence polarization | inhibition, % at 10.9 µM | hit rate 0.7% among 320,000 | AID 2129;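 active = inhibition above the mean of all tested compounds plus 3 SD, cutoff set per campaign, cut at about 30% in these data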;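 note: 0% = DMSO wells and 100% = unlabeled Bim-BH3 peptide competitor; inhibitors lower millipolarization by displacing the labeled peptide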
Target sequence (Q07817 whole entry, looked up): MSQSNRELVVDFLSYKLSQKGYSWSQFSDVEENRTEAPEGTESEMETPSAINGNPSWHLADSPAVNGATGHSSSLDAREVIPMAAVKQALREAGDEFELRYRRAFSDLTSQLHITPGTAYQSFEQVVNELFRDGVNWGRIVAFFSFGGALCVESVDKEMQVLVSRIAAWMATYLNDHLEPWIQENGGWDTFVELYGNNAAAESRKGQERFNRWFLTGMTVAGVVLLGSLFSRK
MEX-5 binding: C. elegans MEX-5 TCR-2 RNA binding activity. AID 1832. MEX-5/FITC-TCR2 RNA binding, fluorescence polarization; stronger effect = lower value. activity score (negative = inhibition of binding), % at 10 µM. hit rate 0.38% among 300,000;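 active = inhibition past about -25% in most replicates, and total fluorescence under double the plate's negative control median, limit read from the data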;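 note: 0% = DMSO and -100% = 5 µM competing unlabeled TCR2 RNA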
eLon inh: E. coli protease La inhibition | P0A9M0 | purified E. coli Lon protease, fluorescence polarization | inhibition, % at 7.94 µM | hit rate 0.42% among 360,000; in the data active = inhibition above about 13%, passing the limit was not always enough;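 note: 0% = enzyme with probe and DMSO and 100% = no enzyme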
EBV gp42 block: blocks Epstein-Barr virus glycoprotein 42 binding; Q1HVG2; Fluorescence polarization binding assay, mP read-out; inhibition, % (tested at 21.74 µM); hit rate 0.42% among 220,000; AID 1085; in the data active = inhibition above about 50%
Bcl-xL conf: counter-screen for MCL1 inhibitors: confirmation of human Bcl-xL inhibitors | shares compounds with MCL1 BIM primary | GST-Bcl-xL / FITC-Bim BH3 peptide FP binding | inhibition, % at 10.9 µM | hit rate 54% among 1,700 | AID 2166;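 active = inhibition above a cutoff equal to the mean inhibition of all tested compounds plus 3 SD, cut at about 30% in these data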;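 note: 0% = DMSO wells and 100% = unlabeled Bim BH3 control peptide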
MCL1 inh confirm: MCL1-BIM-BH3 interaction inhibition, confirmation | shares compounds with MCL1 BIM primary | GST-MCL1 / FITC-Bim-BH3 fluorescence polarization | inhibition, % at 10.9 µM | hit rate 61% among 1,700 | AID 2168;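 active = inhibition above the average of all tested compounds plus 3 SD, cut at about 40% in these data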;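 note: 0% = DMSO wells and 100% = unlabeled Bim-BH3 control peptide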
GLD-1 TGE cf: GLD-1 TGE RNA interaction inhibition, confirmation; shares compounds with GLD-1 TGE inh; GLD-1/FL-TGE RNA fluorescence polarization, biochemical; inhibition, % at 5.96 µM; hit rate 10% among 550;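 active = average inhibition across triplicates above the hit cutoff set in the primary screen, cut at about 32% in these data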;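 note: 0% = GLD-1 with RNA probe and DMSO and 100% = wells lacking GLD-1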
Active calls of the source: *.

How did Nc1ccc(N)c(C(=O)O)c1 do in these assays?
GLD-1 TGE inh: 21.1; MCL1 BIM primary: 101.0*; Bcl-xL primary: 57.8*; MEX-5 binding: -9.3; eLon inh: 43.1*; EBV gp42 block: 107.9*; Bcl-xL conf: 72.0*; MCL1 inh confirm: 111.8*

What do the screens show for `Cc1ccccc1NC(=O)/C(C#N)=C\c1cccnc1`?
GLD-1 TGE inh: 2.1; MCL1 BIM primary: -23.1; Bcl-xL primary: -15.6; MEX-5 binding: -3.2; eLon inh: -13.1; EBV gp42 block: -3.2

Results for O=C(CS(=O)(=O)c1ccccc1)Nc1ccc(S(=O)(=O)Nc2ncccn2)cc1 ?
GLD-1 TGE inh: 4.4; MCL1 BIM primary: -0.9; Bcl-xL primary: -1.1; MEX-5 binding: -0.1; eLon inh: 0.0; EBV gp42 block: -8.9

How did COc1ccc(CN2CC(=O)N3[C@H]4c5ccccc5OC[C@@H]4[C@H](c4ccccc4)[C@]3(C)C2=O)cc1 do in these assays?
GLD-1 TGE inh: 44.8*; MCL1 BIM primary: 16.2; Bcl-xL primary: 20.3; eLon inh: 1.1; GLD-1 TGE cf: 3.8

Results for Cc1cc2ccccc2n1CCNC(=O)COc1ccccc1 ?
GLD-1 TGE inh: 72.5*; MCL1 BIM primary: 63.4*; Bcl-xL primary: 41.0*; MEX-5 binding: 1.0; eLon inh: 2.3; EBV gp42 block: 7.4; Bcl-xL conf: 25.7; MCL1 inh confirm: 27.8; GLD-1 TGE cf: 10.8

Results for Cc1oc(/N=C/c2ccc3c(c2)OCO3)c(C#N)c1C ?
GLD-1 TGE inh: 36.0*; MCL1 BIM primary: 19.3; Bcl-xL primary: 16.5; MEX-5 binding: -2.6; eLon inh: 3.9; EBV gp42 block: 0.7; GLD-1 TGE cf: -3.2

What do the screens show for `Cc1cc2cc(CNC(=O)C(C)Oc3ccccc3)ccc2n1C` (centres undefined)?
GLD-1 TGE inh: 57.0*; MCL1 BIM primary: 41.3*; Bcl-xL primary: 38.2*; MEX-5 binding: -3.6; eLon inh: 16.9; EBV gp42 block: 0.3; GLD-1 TGE cf: 7.2

What do the screens show for `COc1cc(/C=C(\C#N)c2nc3ccccc3[nH]2)cc(Br)c1OCc1ccc(F)cc1`?
GLD-1 TGE inh: 97.3*; MCL1 BIM primary: -4.8; Bcl-xL primary: 4.6; MEX-5 binding: -5.9; eLon inh: 1.4; EBV gp42 block: -9.2; GLD-1 TGE cf: -2.0

How did CCNC(=O)C1(C)CCCN(C(=O)CCc2cccs2)C1 (centres undefined) do in these assays?
eLon inh: 10.8

What do the screens show for `Cc1ccc(S(=O)(=O)c2cc3c(=O)n4ccccc4nc3n(Cc3ccco3)c2=N)cc1`?
GLD-1 TGE inh: 10.3; MCL1 BIM primary: 57.7*; Bcl-xL primary: 37.9*; MEX-5 binding: -10.1; eLon inh: -20.6; EBV gp42 block: 48.8; Bcl-xL conf: 24.5; MCL1 inh confirm: 20.1

Results for CC(C)(C)c1cc[n+](-c2[nH]c(=O)sc2/C=N/N=C(\[O-])c2cccnc2)cc1 ?
GLD-1 TGE inh: 2.4; MCL1 BIM primary: -1.3; Bcl-xL primary: 1.5; MEX-5 binding: -1.5; eLon inh: 3.0

How did COc1cc(/C=C2\S/C(=N/S(=O)(=O)Cc3ccccc3)NC2=O)c([N+](=O)[O-])cc1OC do in these assays?
GLD-1 TGE inh: 19.5; MCL1 BIM primary: 23.0; Bcl-xL primary: 28.0; MEX-5 binding: 0.4; eLon inh: -10.2; EBV gp42 block: -9.4

Results for Cc1ccc(-n2nnnc2CN2CCCCC2)cc1 ?
GLD-1 TGE inh: -0.6; MCL1 BIM primary: -0.5; Bcl-xL primary: 2.3; MEX-5 binding: -1.5; eLon inh: -0.9; EBV gp42 block: -10.5

What do the screens show for `Cc1cccc(OCc2nnc(SCC(=O)N3CC(=O)Nc4ccccc43)o2)c1`?
GLD-1 TGE inh: 0.2; MCL1 BIM primary: -0.2; Bcl-xL primary: 1.8; MEX-5 binding: -0.2; eLon inh: 8.2; EBV gp42 block: -6.6

Results for CCOc1ccc(NC(=O)C2CC(=O)N(CCc3ccc(OC)c(OC)c3)C2)cc1OCC (centres undefined) ?
GLD-1 TGE inh: 1.5; MCL1 BIM primary: 18.3; Bcl-xL primary: 11.4; eLon inh: -8.1

What do the screens show for `O=S(=O)(c1ccc(Br)cc1F)N1CCCCC1CCO` (centres undefined)?
eLon inh: -9.8

Results for N=c1c(C(=O)NCc2ccco2)cc2c(=O)n3ccccc3nc2n1C1CCCC1 ?
GLD-1 TGE inh: 21.6; MCL1 BIM primary: 63.0*; Bcl-xL primary: 54.4*; MEX-5 binding: -4.6; eLon inh: -1.8; Bcl-xL conf: 156.8*; MCL1 inh confirm: 193.8*

Results for COCCNC(=O)c1c(N)n(CCC2=CCCCC2)c2nc3ccccc3nc12 ?
GLD-1 TGE inh: 38.1*; MCL1 BIM primary: 52.3*; Bcl-xL primary: 49.7*; MEX-5 binding: -3.8; eLon inh: -8.4; EBV gp42 block: 18.1; GLD-1 TGE cf: 20.9

How did O=c1cc(CSc2nnc3ccccn23)c2c(ccc3ccccc32)o1 do in these assays?
GLD-1 TGE inh: 65.7*; MCL1 BIM primary: 87.8*; Bcl-xL primary: 75.9*; MEX-5 binding: -1.0; eLon inh: -11.1; EBV gp42 block: -3.3; Bcl-xL conf: -7.8; MCL1 inh confirm: 15.6

Results for O=C(NCc1ccncc1)C(=O)N/N=C/c1cccnc1 ?
GLD-1 TGE inh: 1.5; MCL1 BIM primary: 10.8; Bcl-xL primary: 0.6; MEX-5 binding: 0.0; eLon inh: 2.2; EBV gp42 block: -3.0

Results for Cc1ccnc(Nc2nc(-c3ccc(Cl)cc3)cs2)c1 ?
GLD-1 TGE inh: 31.8*; MCL1 BIM primary: 52.2*; Bcl-xL primary: 23.4; MEX-5 binding: 2.3; eLon inh: -14.2; Bcl-xL conf: 1.9; MCL1 inh confirm: -2.1; GLD-1 TGE cf: -4.2

How did Cc1ccccc1SCCNC(=O)CCc1ccccc1 do in these assays?
GLD-1 TGE inh: -0.9; MCL1 BIM primary: -9.4; Bcl-xL primary: 3.0; MEX-5 binding: -0.4; EBV gp42 block: 4.9

How did Clc1cccc(C2Nc3cccc4cccc(c34)N2)c1 do in these assays?
GLD-1 TGE inh: 32.0*; MCL1 BIM primary: 46.4*; Bcl-xL primary: 27.3; MEX-5 binding: -3.7; eLon inh: -1.1; Bcl-xL conf: 25.0; MCL1 inh confirm: 41.0*; GLD-1 TGE cf: 0.6

What do the screens show for `COc1cccc(N2C(=O)CC(N3CCc4ccccc43)C2=O)c1` (centres undefined)?
GLD-1 TGE inh: 3.6; MCL1 BIM primary: 4.2; Bcl-xL primary: 0.0; MEX-5 binding: -1.7; eLon inh: -5.7; EBV gp42 block: -0.5

Results for CCCCCCCCCC(=O)N[C@@H]1c2cc(OC)c(OC)cc2C[C@H]1O ?
eLon inh: -4.2
